# High-throughput results as filed in PubChem.
# Compounds with a hit are over-represented: about 2.9% of the library has one in this group of screens.
# MEKK2wt PB1 HTS = raises or lowers MEK5 binding to wildtype human MEKK2 PB1 domain. Q9Y2U5. bead flow cytometry, Alexa488-MEK5 binding to MEKK2 WT; actives lie on both sides. binding response (% of control), % at 10 µM. 290,000 compounds, 1.1% hits. AID 1531; in the data active means binding response below about 67% or above about 130%; inconclusive means no clear call, values can overlap the other calls; inactive means in between
# MEKK3 PB1 HTS = modulators (inhibitors or enhancers) of MEK5 binding to human MEKK3 PB1 domain | 290,000 compounds, 1.4% hits | AID 1529 | Q99759 | binding response (% of control), % at 10 µM | bead-based flow cytometry, Alexa488-MEK5 binding to MEKK3; actives lie on both sides; 0 = blocked by unlabeled MEK5, 100 = vehicle;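 active means binding response more than 3 SD above or below the average of its plate-row segment, actives on both sides; inconclusive means wells at one plate position flagged as instrument error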;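 further: Alexa488 bead fluorescence after subtracting the streptavidin-only scavenger bead signal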
# FID counter = displaces DNA intercalator in HCV helicase counter-screen; DNA fluorescent intercalator displacement, fluorescence; inhibition, % at 7.9 µM; 290,000 compounds, 0.17% hits; in the data active means inhibition above about 37%;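 further: 0% = vehicle and 100% = reference compound; higher means more ethidium bromide displaced from hairpin DNA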
# MEKK2 mut-MEK5 = signal of MEK5 binding to mutant human MEKK2 PB1 domain. AID 1530. 290,000 compounds, 0.35% hits. bead flow cytometry, Alexa488-MEK5 binding to MEKK2 mutant. percent response, % at 10 µM; in the data active means percent response above about 24%, passing the limit was not always enough
# dFosB activator = activators of mouse delta FosB homodimer; P13346; purified delta FosB, TAMRA-CDK5 oligo fluorescence polarization; percent of positive-control signal above neutral wells; activation, % at 25 µM; 340,000 compounds, 0.99% hits;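 active means mean activation above about 17%, with every replicate also reaching it, limit read from the data, passing the limit was not always enough; inconclusive means only one of the two conditions met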
# Target sequence (P13346 whole entry, looked up): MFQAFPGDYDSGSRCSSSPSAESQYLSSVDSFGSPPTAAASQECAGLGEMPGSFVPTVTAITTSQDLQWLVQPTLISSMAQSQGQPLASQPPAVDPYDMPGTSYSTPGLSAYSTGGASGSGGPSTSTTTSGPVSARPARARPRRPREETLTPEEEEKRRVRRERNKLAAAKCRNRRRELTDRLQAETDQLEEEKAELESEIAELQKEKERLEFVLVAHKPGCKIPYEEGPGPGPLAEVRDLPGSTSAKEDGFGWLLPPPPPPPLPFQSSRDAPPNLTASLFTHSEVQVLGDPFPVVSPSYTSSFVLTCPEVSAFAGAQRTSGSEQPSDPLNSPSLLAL
# MEKK2wt confirm = raises or lowers MEK5 binding to wildtype human MEKK2, retest; shares compounds with MEKK3 PB1 HTS; bead flow cytometry, Alexa488-MEK5 binding to MEKK2 WT; actives lie on both sides; binding response (% of control), % at 10 µM; 5,900 compounds, 2.4% hits; AID 1892; in the data active means binding response below about 16% or above about 210%; inactive means in between
# MEKK2mut-MEK5 = signal of MEK5 binding to mutant human MEKK2, retest; shares compounds with MEKK3 PB1 HTS; bead flow cytometry, Alexa488-MEK5 binding to MEKK2 mutant; percent response, % at 10 µM; 5,900 compounds, 2% hits; in the data active means percent response mostly above about 71%, no sharp cut-off; inactive means mostly below about 38%;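 further: higher means compound restores mutant binding toward wildtype level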
# MEKK3 confirm = confirmation of inhibitors of MEK5 binding to human MEKK3; shares compounds with MEKK3 PB1 HTS; bead flow cytometry, Alexa488-MEK5 binding to MEKK3; stronger effect = lower value; binding response (% of control), % at 10 µM; 5,900 compounds, 1.8% hits; AID 1894;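 active means binding response below 72% of control, or above a set upper limit, though filed actives all read lower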;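 further: 100% = DMSO only wells and 0% = binding blocked by excess unlabeled MEK5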
# Active calls of the source: *; ? = inconclusive; . = no result shown; [ ] = remark or other dose.
SMILES,MEKK2wt PB1 HTS,MEKK3 PB1 HTS,FID counter,MEKK2 mut-MEK5,dFosB activator,MEKK2wt confirm,MEKK2mut-MEK5,MEKK3 confirm
COC(=O)[C@]1(C)N[C@H](CN(C)C(=O)c2ccc(C)cc2)[C@@H]2C(=O)N(C)C(=O)[C@@H]21,.,.,.,.,-1,.,.,.
COc1ccc(/C=C\c2onc(C)c2S(=O)(=O)N2CCC(C(=O)NCc3ccco3)CC2)cc1,115,130*,-34,31,-1,107,5,106
CC(=O)Nc1ccc(OCC(O)CN2C(C)(C)CC(O)CC2(C)C)cc1 (configuration not stated),96,74*[inhibitor],-1,-1,-4,102,-3,100
CN(C)S(=O)(=O)c1cccc(COC(=O)Cc2c(F)cccc2Cl)c1,108,106,-38,12,-3,.,.,.
COCCNC(=O)Nc1ccc2nc(-c3cccs3)c(-c3cccs3)nc2c1,67*[inhibitor],92,-11,-3,-12,67,-18,90
CCOC(=O)C1=C(CSc2n[nH]c(N)n2)NC(=O)NC1C (configuration not stated),106,102,-2,1,-5,.,.,.
CCc1ccc(NC(=O)C/C(C)=N/NC(=O)OCc2ccc(OC)cc2)cc1,107,136*,-17,1,-14,101,0,100
CCOC(=O)c1sc(NC(=O)COC(=O)C(CCSC)NC(C)=O)nc1C (configuration not stated),78,61*[inhibitor],-3,-2,11,98,-9,93
COc1ccccc1CNS(=O)(=O)c1c(C)[nH]c(C)c1C(=O)N1CCCC1,105,104,-9,9,-2,.,.,.
Cc1cccc(C(C)(C)C)c1OCCn1ccnc1,-1.0*[inhibitor],-1.0*[inhibitor],15,-21,4,92,-5,98
c1ccc2[nH]c(N3CCOCC3)nc2c1,109,107,0,8,-6,.,.,.
CCCn1nnc2c(=O)oc3ccccc3c21,100,98,-7,-1,5,.,.,.
COc1ccc(CCN2C(=O)CS/C2=N\NC(=O)c2cccs2)cc1OC,101,101,-15,-1,0,.,.,.
CCOc1ccc2nc(NCCCNS(=O)(=O)c3ccc(C)cc3)c(C#N)cc2c1,94,130*,-2,4,4,97,0,105
Cc1ccc(S(=O)(=O)n2cnc(C)c2)cc1,101,102,0,5,-5,.,.,.
COc1ccc(CCNC(=O)C2CCC(=O)N(CC3CCCCC3)C2)cc1 (configuration not stated),103,101,-32,-3,-8,.,.,.
CCc1ccc(-c2nc(CN3CCC(C(=O)N4CCN(c5ccccc5)CC4)CC3)c(C)o2)cc1,152*,108,25,7,-17,116,8,105
O=C1C=C(NCc2ccc(Cl)cc2)CC(c2ccco2)C1 (configuration not stated),116,127*,-9,8,-17,95,-3,96
NC(=O)C12C(=O)NC(=O)C1(C(=O)O)C21CCCC1 (configuration not stated),.,.,.,.,-6,.,.,.
CCN(CC)CCCNC(=O)c1cc2c(Cl)nc3ccccc3c2s1,152*,105,35,54*,-69,130,15,108
CCc1ccc(NC(=O)/C(C#N)=C/c2cn(CC(=O)O)c3ccccc23)cc1,99,110,-25,-11,-4,.,.,.
Fc1ccc(NC(=S)Nc2ccc3nccnc3c2)cc1,118,130*,5,1,-4,101,-5,101
COc1cccc(Nc2ncccc2C(=O)Nc2ccccc2)c1,127,129*,1,6,-7,105,6,102
COc1ccc(C(CC(=O)N2CCCCC2)c2c(O)cc(OC)cc2OC)cc1 (configuration not stated),72,81,.,-2,-5,.,.,.
O=C1CCN(C(=O)Nc2ccccc2Cl)N1,57,48*[inhibitor],0,-24,5,104,3,105
SMILES,MEKK2wt PB1 HTS,MEKK3 PB1 HTS,FID counter,MEKK2 mut-MEK5,dFosB activator,MEKK2wt confirm,MEKK2mut-MEK5,MEKK3 confirm
COc1cccc(/C=N/NC(=O)c2ccc(COc3ccc(Cl)cc3Cl)o2)c1,110,119,2,9,-1,.,.,.
COc1ccc(C(=O)OCc2c(F)cccc2Cl)cc1S(=O)(=O)N1CCOCC1,.,.,.,.,-13,.,.,.
Cc1cccc(/C=N/N(CCO)C2=NS(=O)(=O)c3ccccc32)c1,117,138*,-31,1,-31,107,11,103
CCOC(=O)c1cc(CC)sc1NC(=O)c1ccc(N2C(=O)CCC2=O)cc1,101,102,0,-3,-8,.,.,.
CC(=O)c1ccc(NC(=O)CSc2nc(N3CCOCC3)nc(N3CCOCC3)n2)cc1,97,97,-24,-4,-10,.,.,.
COc1ccc(/C=C2/NC(=O)N(CC(=O)Nc3cccc(C)c3)C2=O)cc1O,97,103,-3,-7,13,.,.,.
O=C(c1ccc([N+](=O)[O-])cc1)N(C1=NCCCCS1)c1ccccc1,76,79*[inhibitor],0,-6,-5,159,44,104
N#Cc1c(-c2ccccc2)nc(-c2ccccc2)nc1N1CCOCC1,98,100,-1,5,-8,.,.,.
CCC[C@@H]1C[C@@H](C(=O)N[C@@H](C2O[C@H](SC)[C@H](O)[C@@H](O)[C@H]2O)[C@H](C)Cl)N(C)C1 (some centres not stated),54,50*[inhibitor],13,1,.,97,-6,101
CCN(CC(=O)Nc1c(F)cccc1F)C(=O)COc1ccc2c(C)cc(=O)oc2c1,44*[inhibitor],41*[inhibitor],-6,-14,-4,96,-6,100
CCOC(=O)C1=C(CC)Nc2ccccc2N=C1NC(=O)c1ccc(S(=O)(=O)N(C)C)cc1,98,102,-14,2,-16,.,.,.
CCCn1c(SCC(=O)N2c3ccccc3Sc3ccccc32)nc2ccccc21,107,150*,-26,0,-5,97,-5,104
COc1ccc(CNC(=O)c2c(N)n(CCCN3CCOCC3)c3nc4ccccc4nc23)cc1,154*,95,-1,39,?,149,39,110
C=CCN1C(=O)/C(=C/c2ccc(-c3ccc(F)cc3)o2)SC1=S,18*[inhibitor],49*[inhibitor],-1,-10,1,26,-32,62*
O=C(CCn1cccn1)Nc1ccc2c(c1)OCO2,95,100,6,3,2,.,.,.
Fc1ccc(SCCc2ccncc2)cc1,103,103,-4,17,-2,.,.,.
Cc1ccc(S(=O)(=O)Nc2cccc(C(=O)NCCCn3ccnc3)c2)cc1F,.,.,.,.,-1,.,.,.
CC[C@@H]1CC=C[C@H]2[C@H]1C(=O)N(Cc1ccccc1)[C@H]2c1ccc2ccccc2c1,94,79*[inhibitor],.,-7,.,99,14,102
